Screening data: PubChem, National Center for Advancing Translational Sciences (NCATS)
Sampled rows, rich in hits. Any-hit rate of the full collection: about 10%.
HEK cytotox = cytotoxic compounds in HEK 293 cells | HEK 293 viability, ATP luminescence (CellTiter-Glo), 48-72 h | 6.6% of 94,000 active | Potency, µM (titrated, usually from 115 µM), most hits filed as inhibitors | AID 1345083; note: nearly all actives have a fitted effect of over 60% in size
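Pintool-delivered compounds were incubated with HEK 293 cells (250 cells/well) at 37 degree Celsius for 48 or 72 hr. ATP-dependent luminescence (CellTiter-Glo) then reported remaining viable cells.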
Luciferase inh = blocks purified firefly luciferase enzyme activity | Potency, µM (top dose mostly 115 µM), hits mostly inhibitors | AID 1347043 | 2.5% of 76,000 active | purified P. pyralis luciferase, luminescence, biochemical; note: nearly all actives have a fitted effect of over 65% in size
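Purified 10nM P. pyralis luciferase with 10uM D-luciferin and 10uM ATP in 50mM Tris acetate pH 7.5, 10mM Mg acetate, 0.01% Tween-20, 0.05% BSA. qHTS titration; luminescence read by CCD imager.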
hNpr1 antagonist = human Npr1 receptor antagonism | P16066 | HEK293 hNpr1 GloSensor cGMP, ANP-stimulated luminescence | Potency, µM (doses to about 46.3 µM), actives largely listed as inhibitors | 1.6% of 76,000 active | AID 1347048; calls by dose curve; note: nearly all actives have a fitted effect of over 60% in size
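Compound pre-incubated 30 min at room temperature on GloSensor-loaded HEK293 cells stably carrying hNpr1 and the pGS-40F cGMP biosensor. Stimulation uses hNppA at 0.1 nM final; luminescence is taken at baseline and 20 min post-agonist.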
GPT2 inhibitor = blocks human glutamate pyruvate transaminase 2; Q8TD30; Recombinant GPT2, coupled pyruvate oxidase/HRP Amplex Red fluorescence; Potency, µM (series often up to 57.7 µM), usual class: inhibitors; 0.25% of 100,000 active; note: nearly all actives have a fitted effect of over 60% in size
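GPT2 10ng/uL, a-KG 250uM, L-Ala 2mM, HEPES pH7.5 + 0.0001% Tween; 30 min RT. Then Amplex mix (PO/HRP/ThPP), 30 min RT dark, fluorescence. AOA 50uM used as positive control.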
NIH3T3 tox = kills NIH 3T3 cells. NIH 3T3 viability, CellTiter-Glo ATP luminescence, 48-72 h. Potency, µM (highest dose often 96.7 µM), hits mostly inhibitors. 4.3% of 94,000 active; note: nearly all actives have a fitted effect of over 55% in size
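Cells were seeded at 400 per well, treated with pin-transferred compound, and kept 48 or 72 hr at 37 °C before CellTiter-Glo addition and luminescence imaging of cellular ATP.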
Hits are given with their value; [ ] = remark or other dose. Unless noted, calls come from the whole dose curve; as a rule, active = well fitted curve in the direction sought with a large enough effect; inconclusive = small, poorly fitted or top-dose-only effect, or another doubt; inactive = no such curve, though single readings can be large; an effect the other way counts as inactive or inconclusive.

How did COc1cccc(-c2cc(C(=O)N3CCC(Cc4ccccc4)CC3)c3cnn(C)c3n2)c1 do in these assays?
HEK cytotox: 45µM; NIH3T3 tox: inconclusive

How did O=C(CN1CCOCC1)N1CCC2(CC1)CN(C1CCC1)CC2CO (centres undefined) do in these assays?
HEK cytotox: inactive; Luciferase inh: inactive; hNpr1 antagonist: inactive; GPT2 inhibitor: inactive; NIH3T3 tox: inactive

How did COc1ccc2cc(C(C)C(=O)Oc3ccc(C(N)=S)cc3)ccc2c1 (centres undefined) do in these assays?
GPT2 inhibitor: inactive

What do the screens show for `CC1CCN(c2ccc(CNC(=O)CC3=C4CCCCC4N(C)C3=O)cc2)CC1` (centres undefined)?
HEK cytotox: inconclusive; Luciferase inh: inactive; hNpr1 antagonist: inactive; GPT2 inhibitor: inactive; NIH3T3 tox: inconclusive

How did O=C(Nc1ccccc1)N[C@H]1CO[C@H]2[C@@H]1OC[C@H]2OC(=O)Nc1ccccc1 do in these assays?
HEK cytotox: inconclusive; Luciferase inh: 45µM; hNpr1 antagonist: inactive; GPT2 inhibitor: inactive; NIH3T3 tox: inactive

Results for O=C(NCC1CC1)c1cc(-c2cccs2)c2cccn2n1 ?
HEK cytotox: 71µM; GPT2 inhibitor: inactive; NIH3T3 tox: inconclusive

Results for Cc1cnc(C)c(N2CCC(C(=O)O)(n3ccc(-c4ccco4)n3)CC2)n1 ?
HEK cytotox: inactive; Luciferase inh: inactive; hNpr1 antagonist: inactive; GPT2 inhibitor: inactive[11.5 µM]; NIH3T3 tox: inactive

Results for O=C(NC1CCN(c2cc(-c3ccc(Cl)cc3)[nH]n2)C1)c1ccc(F)cc1F (centres undefined) ?
HEK cytotox: 50µM; Luciferase inh: inactive; hNpr1 antagonist: inconclusive; GPT2 inhibitor: inconclusive; NIH3T3 tox: inconclusive

Results for CC1=C[C@@H](CNc2ccccn2)[C@H](C(C)C)C[C@H]1Cc1nnc(-c2ccc(C)cc2)o1 ?
HEK cytotox: 35µM; Luciferase inh: inactive; hNpr1 antagonist: inconclusive; GPT2 inhibitor: inactive; NIH3T3 tox: 40µM

What do the screens show for `CC(C)N1CCC(N2CCCC(N3CCN(c4cccc(C(F)(F)F)c4)CC3)C2)CC1` (centres undefined)?
HEK cytotox: 20µM; Luciferase inh: inactive; hNpr1 antagonist: inactive; GPT2 inhibitor: inactive; NIH3T3 tox: inconclusive

Results for CC(C)c1nc2c(c(-c3ccc(O)cc3)n1)CN(Cc1cccnc1)CC2 ?
HEK cytotox: inactive; Luciferase inh: inactive; hNpr1 antagonist: inactive; GPT2 inhibitor: inactive; NIH3T3 tox: inactive

How did O=C(Nc1ccc(Cl)cc1)N1CCCC(c2nn(-c3ccccc3)c(=O)[nH]2)C1 (centres undefined) do in these assays?
HEK cytotox: inactive; Luciferase inh: inactive; hNpr1 antagonist: inactive; GPT2 inhibitor: inactive; NIH3T3 tox: inactive

Results for Cc1cccc(C2c3cc(OCc4nc(C(=O)NCC5CC5)co4)ccc3CCN2C(=O)C2CC2)c1 (centres undefined) ?
HEK cytotox: inconclusive; Luciferase inh: inactive; hNpr1 antagonist: inconclusive; GPT2 inhibitor: inactive; NIH3T3 tox: inconclusive

How did Cc1ccc(NC(=O)c2cc(-c3ccc(Cl)cc3Cl)c3nncn3n2)cc1 do in these assays?
HEK cytotox: inactive; GPT2 inhibitor: inactive; NIH3T3 tox: inactive

How did CC(Oc1ccccc1)C(=O)N1CC(Oc2ccccc2-c2nc(-c3ccccc3)no2)C1 (centres undefined) do in these assays?
HEK cytotox: 45µM; GPT2 inhibitor: inactive; NIH3T3 tox: 35µM

How did O=C(Cc1ccccc1)N1CCC(c2noc(COc3ccc(F)cc3)n2)CC1 do in these assays?
HEK cytotox: 45µM; GPT2 inhibitor: inconclusive; NIH3T3 tox: inconclusive

What do the screens show for `CC1=C[C@@H](CN(C)CCO)[C@H](C(C)C)C[C@H]1Cc1nnc(-c2ccc(C)cc2)o1`?
HEK cytotox: 89.1µM; Luciferase inh: inactive; hNpr1 antagonist: inactive; GPT2 inhibitor: inactive; NIH3T3 tox: inconclusive

What do the screens show for `COC(=O)[C@@H]1Cc2c([nH]c3ccccc23)[C@H]2C[C@@H](NCCO)C[C@@H](c3cccc(OC)c3)N21`?
HEK cytotox: 28µM; Luciferase inh: inactive; hNpr1 antagonist: inactive; GPT2 inhibitor: inactive; NIH3T3 tox: 28µM

What do the screens show for `COc1ccc(CN[C@@H]2CCC[C@@H](C(=O)NC3CCOCC3)CC(=O)N(C)C2)cc1`?
HEK cytotox: inactive; Luciferase inh: inactive; hNpr1 antagonist: inactive; GPT2 inhibitor: inactive; NIH3T3 tox: inactive

What do the screens show for `COc1ccc(Nc2ncc(-c3ccccc3OC)c3c2OCC3)cn1`?
HEK cytotox: inconclusive; Luciferase inh: 32µM; hNpr1 antagonist: inconclusive; GPT2 inhibitor: inactive; NIH3T3 tox: inconclusive

How did O=C(c1ccc(CN2C(=O)NC3(CCOCC3)C2=O)cc1)N1CCSCC1 do in these assays?
HEK cytotox: inactive; Luciferase inh: inactive; hNpr1 antagonist: inactive; GPT2 inhibitor: inconclusive; NIH3T3 tox: inactive

What do the screens show for `O=C(NCc1cccc(Cl)c1)c1ccc2nnc(-c3cc[nH]c3)n2c1`?
HEK cytotox: inconclusive; GPT2 inhibitor: inactive; NIH3T3 tox: inconclusive

How did CN(C)CCNC(=O)C(C)(C)Oc1nn(CCOc2ccccc2)c2ccccc12 do in these assays?
HEK cytotox: 89µM; Luciferase inh: inactive; hNpr1 antagonist: inactive; GPT2 inhibitor: inactive; NIH3T3 tox: 25µM

How did COc1ccccc1CNC(=O)C[C@@H]1CCNC[C@@H]1Cc1cc(C(C)(C)C)on1 do in these assays?
HEK cytotox: 100µM; Luciferase inh: inactive; hNpr1 antagonist: inactive; GPT2 inhibitor: inactive; NIH3T3 tox: 100µM

How did COC(=O)NC1CCCN(Cc2ccc(-c3cccc(OC)c3)cc2)C1 (centres undefined) do in these assays?
HEK cytotox: 45µM; GPT2 inhibitor: inactive; NIH3T3 tox: inconclusive

Results for Cc1ccc(-c2cccc(CN3CCCC3C(=O)N3CCN(c4ncccn4)CC3)c2)cc1Cl (centres undefined) ?
HEK cytotox: 14µM; NIH3T3 tox: inconclusive

Results for COCCn1ncc(N2CCCC(CC(=O)Nc3ccc(Cl)cc3)C2)cc1=O (centres undefined) ?
HEK cytotox: inconclusive; Luciferase inh: inactive; hNpr1 antagonist: inactive; GPT2 inhibitor: inactive; NIH3T3 tox: 32µM

What do the screens show for `O=C(Cc1c[nH]c2ncc(-c3ccoc3)cc12)N1CCOCC1`?
HEK cytotox: inconclusive; Luciferase inh: inactive; hNpr1 antagonist: inactive; GPT2 inhibitor: inactive; NIH3T3 tox: inconclusive

What do the screens show for `Cc1nc(N2CCC(NC(=O)c3nn(C)c4ccccc34)CC2)cc(C(F)(F)F)n1`?
HEK cytotox: 45µM; Luciferase inh: inactive; hNpr1 antagonist: inconclusive; GPT2 inhibitor: inactive; NIH3T3 tox: inconclusive

What do the screens show for `CCN1C(=O)C2CC3(CCN(C(=O)c4ccc5ncccc5c4)CC3)CN2C1=O` (centres undefined)?
HEK cytotox: inactive; Luciferase inh: inactive; hNpr1 antagonist: inactive; GPT2 inhibitor: inactive; NIH3T3 tox: inactive

Results for Cc1nc(-c2ccc(Cl)cc2)n(Cc2cccc(C(F)(F)F)c2)c(=O)c1CCO ?
HEK cytotox: inconclusive; Luciferase inh: inactive; hNpr1 antagonist: inactive; GPT2 inhibitor: inconclusive; NIH3T3 tox: inconclusive
